From PubChem BioAssay come the findings set out here.

Each structure is given as a SMILES string. Calls of active or inactive are those of the source. The rule behind the calls is not given here.

The test has as its system Aerobactin synthetase IucA (Klebsiella pneumoniae hvKP1). Briefly: IucA enzyme inhibition, primary screen, biochemical, Spectrum library (AID 1346200).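 Note: 100% = wells without compound and 0% = wells lacking enzyme.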 Particulars: malachite green pyrophosphate, A620, at 8 µM, stronger effect = lower value.
In the case of `C=C(C)C1CC=C(CO)CC1` (stereo not given), the activity remaining was 117% (inactive).

Regarding `Cc1ccc2c(c1)CC[C@H]1CC(=O)CC[C@]21C`, the activity remaining was 112% (inactive).

For the compound `CN1C(C)(C)CCCC1(C)C`, the activity remaining is 82.7% (inactive).

For the compound `NC(C(=O)O)C(O)C(=O)O` (stereo not given), the activity remaining was 97.5% (inactive).

In the case of `OC1CC2CCCC(C1)N2Cc1ccccc1` (stereo not given), the activity remaining was 93.4% (inactive).

Consider `COC1=C(OC)C(=O)C(C/C=C(\C)CC/C=C(\C)CC/C=C(\C)CC/C=C(/C)CC/C=C(\C)CC/C=C(\C)CC/C=C(\C)CC/C=C(\C)CC/C=C(\C)CCC=C(C)C)=C(C)C1=O`, for which the activity remaining was 93% (inactive).

Turning to `CCOC(=O)c1c(C)cc(O)cc1O`, the activity remaining was 119% (inactive).

As for `CN1CCCC(n2nc(Cc3ccc(Cl)cc3)c3ccccc3c2=O)CC1` (stereo not given), the activity remaining was 106% (inactive).

For the compound `NCCCC[C@H](N[C@@H](CCc1ccccc1)C(=O)O)C(=O)N1CCC[C@H]1C(=O)O`, the activity remaining is 114% (inactive).

For the compound `COc1ccc(-c2c(O)c3c(OC)c4c(cc3oc2=O)OC(C)(C)CC4)cc1`, the activity remaining is 99.1% (inactive).

For the compound `COc1ccc2c(c1)OC/C(=C\c1ccc(OC)c(O)c1)C2=O`, the activity remaining was 120% (inactive).

For the compound `COc1cc2ccc(=O)oc2cc1O`, the activity remaining was 110% (inactive).

As to `CCOC(=O)[C@H](CCc1ccccc1)N[C@@H](C)C(=O)N1Cc2ccccc2C[C@H]1C(=O)O`, the activity remaining was 95.9% (inactive).

As for `COc1cc(O)c(C(=O)c2ccccc2)cc1O`, the activity remaining was 107% (inactive).

With `O=C1c2c(O)cccc2Cc2cccc(O)c21`, the activity remaining is 92.3% (inactive).

Regarding `CC(C)(O)CC[C@@H](O)[C@](C)(O)C1CC[C@@]2(O)C3=CC(=O)C4C[C@@H](O)[C@@H](O)C[C@]4(C)C3CC[C@]12C` (stereo not given in full), the activity remaining was 102% (inactive).

As to `COC1(C)CCC2OC2(C)CCC2C1CC2(C)C` (stereo not given), the activity remaining was 113% (inactive).

`CO[C@H]1[C@@H](O)[C@@H](C)O[C@H](O[C@H]2CCC3(C)C4CCC5(C)[C@@H](C6=CC(=O)OC6)CC[C@]5(O)[C@@H]4CC[C@]3(O)C2)[C@@H]1O` (stereo not given in full): the activity remaining was 113% (inactive).

As to `C=CCCCCCCCCC(=O)O`, the activity remaining was 111% (inactive).

Take `CC(=O)Oc1ccc(-c2cc(=O)c3c(OC(C)=O)cc(OC(C)=O)cc3o2)cc1`: the activity remaining was 122% (inactive).

For the compound `COc1ccc2oc3ccccc3c(=O)c2c1`, the activity remaining was 106% (inactive).

As to `CC(=O)N1CCN(c2ccc(OCC3CO[C@](Cn4ccnc4)(c4ccc(Cl)cc4Cl)O3)cc2)CC1` (stereo not given in full), the activity remaining was 97% (inactive).

Take `COc1cc([C@@H]2c3cc4c(cc3[C@H](O)[C@H]3COC(=O)[C@@H]23)OCO4)cc(OC)c1OC`: the activity remaining is 82.7% (inactive).

For the compound `CC(=O)OCC(=O)[C@H]1CCC2C3CCC4=CC(=O)CC[C@]4(C)C3CC[C@@]21C` (stereo not given in full), the activity remaining was 111% (inactive).

Regarding `C[C@H](CC(=O)C1OC1(C)C)[C@H]1C(=O)C[C@@]2(C)C3=CCC4C(C)(C)[C@@H](O[C@@H]5OC[C@@H](O)[C@H](O)[C@H]5O)CC[C@@]45C[C@@]35[C@@H](O)C[C@]12C` (stereo not given in full), the activity remaining is 91.8% (inactive).
